Experimental data as given in PubChem BioAssay (NCATS).
Inconclusive results are not listed. Where a call stands in place of a potency, no number is given. Unmarked numbers belong to inactive results. Activity calls are given as the source filed them. The call rests on the fitted dose curve; in most records, active means well fitted curve in the direction sought with a large enough effect; inconclusive means small, poorly fitted or top-dose-only effect, or another doubt; inactive means no such curve, though single readings can be large; an effect the other way counts as inactive or inconclusive.

What was measured:
[1] = biological target: ATP-dependent 6-phosphofructokinase (Trypanosoma brucei brucei) (UniProt O15648); assay: qHTS Assay to Find Inhibitors of T. brucei phosphofructokinase: hit validation (AID 492961);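 further: luminescence reports ADP formed as PFK phosphorylates fructose-6-phosphate with ATP; series mostly up to about 51 µM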
Sequence of ATP-dependent 6-phosphofructokinase (Trypanosoma brucei brucei) (O15648 whole entry, looked up): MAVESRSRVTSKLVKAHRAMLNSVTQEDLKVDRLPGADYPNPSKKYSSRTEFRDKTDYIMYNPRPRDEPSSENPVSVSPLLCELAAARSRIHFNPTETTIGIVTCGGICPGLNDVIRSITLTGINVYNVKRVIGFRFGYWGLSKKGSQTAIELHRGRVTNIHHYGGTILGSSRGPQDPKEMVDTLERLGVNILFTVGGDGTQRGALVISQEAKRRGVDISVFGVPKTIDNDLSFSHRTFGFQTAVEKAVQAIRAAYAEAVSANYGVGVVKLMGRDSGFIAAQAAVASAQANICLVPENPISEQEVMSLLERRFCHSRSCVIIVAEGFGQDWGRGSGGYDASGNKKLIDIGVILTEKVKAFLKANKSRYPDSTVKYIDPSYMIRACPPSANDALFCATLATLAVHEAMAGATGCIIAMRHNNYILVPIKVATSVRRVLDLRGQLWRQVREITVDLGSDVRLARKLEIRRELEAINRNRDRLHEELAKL
Procedure, shortened: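 Measures ADP output of PFK (1.25 nM) at 0.1 mM ATP, 0.5 mM F6P, pH 8.0 TEA buffer with 5 mM MgCl2. No-enzyme wells define full inhibition; uninhibited enzyme wells define zero.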

[2] = biological target: Ubiquitin carboxyl-terminal hydrolase 1 (Homo sapiens) (UniProt O94782); assay: Inhibitors of USP1/UAF1: Pilot qHTS (AID 504865);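 further: rhodamine fluorescence freed from ubiquitin-rhodamine substrate followed over time; top concentration of the series differs between compounds; nearly all actives have a fitted effect of over 35% in size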
Sequence of Ubiquitin carboxyl-terminal hydrolase 1 (Homo sapiens) (O94782 whole entry, looked up): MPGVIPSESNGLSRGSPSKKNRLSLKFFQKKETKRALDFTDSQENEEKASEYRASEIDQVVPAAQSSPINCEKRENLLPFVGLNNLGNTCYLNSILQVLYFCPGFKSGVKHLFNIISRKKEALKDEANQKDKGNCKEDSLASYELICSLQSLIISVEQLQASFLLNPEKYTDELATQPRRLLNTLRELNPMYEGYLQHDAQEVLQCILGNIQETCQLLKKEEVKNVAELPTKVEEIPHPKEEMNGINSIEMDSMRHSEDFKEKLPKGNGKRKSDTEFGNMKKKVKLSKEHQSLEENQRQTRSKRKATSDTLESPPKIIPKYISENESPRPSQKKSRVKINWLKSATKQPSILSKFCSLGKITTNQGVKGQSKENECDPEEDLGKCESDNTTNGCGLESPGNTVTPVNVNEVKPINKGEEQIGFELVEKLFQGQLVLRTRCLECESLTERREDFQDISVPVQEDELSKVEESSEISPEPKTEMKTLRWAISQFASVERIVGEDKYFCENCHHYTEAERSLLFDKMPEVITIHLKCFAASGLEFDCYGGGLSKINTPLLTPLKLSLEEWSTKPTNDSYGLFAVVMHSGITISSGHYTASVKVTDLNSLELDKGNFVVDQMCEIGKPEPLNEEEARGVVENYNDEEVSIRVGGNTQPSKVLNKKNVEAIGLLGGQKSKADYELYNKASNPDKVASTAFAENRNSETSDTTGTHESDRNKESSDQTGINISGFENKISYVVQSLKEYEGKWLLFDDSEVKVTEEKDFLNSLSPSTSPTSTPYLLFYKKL
Procedure, shortened: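 1nM USP1/UAF1 + cpd, 15 min RT; start w/ Ub-Rho 150nM final; kinetic FL 480/540 nm, 6 reads q60 s. Buffer 50mM HEPES pH 7.8, 0.5mM EDTA, 1mM TCEP, 0.01% Tween-20, 0.1 mg/ml BSA.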

Structure (SMILES)	Potency [1]	Potency [2]
O=C1NCCN1c1ncc([N+](=O)[O-])s1	inactive	–
CC1=CCC2CC1C2(C)C (stereo not drawn)	inactive	inactive
Cc1ccccn1	inactive	inactive
CCCCCCCCCCCC(=O)N(CCO)CCO	inactive	inactive
CN1C(C(=O)Nc2ccccn2)C(=O)c2sc(Cl)cc2S1(=O)=O (stereo not drawn)	inactive	inactive
CCCCO	inactive	inactive
O=S(=O)(O)CCCS(=O)(=O)O	inactive	inactive
Cc1ncc[nH]1	inactive	inactive
CC1CCC(NC(=O)N(CCCl)N=O)CC1 (stereo not drawn)	inactive	inactive
O=P(O)(O)OC[C@H](O)CO	inactive	inactive
CC(C)c1nc(N(C)S(C)(=O)=O)nc(-c2ccc(F)cc2)c1/C=C/C(O)CC(O)CC(=O)O (stereo not drawn)	inactive	inactive
NCCN	inactive	inactive
C(=C\c1ccncc1)/c1ccccc1	inactive	inactive
Cc1ccc(C(C)(C)c2ccc(C)cc2)cc1	inactive	inactive
COC1=C(OC)C(=O)C(C/C=C(\C)CC/C=C(\C)CC/C=C(\C)CC/C=C(\C)CC/C=C(\C)CC/C=C(\C)CC/C=C(\C)CC/C=C(\C)CC/C=C(\C)CCC=C(C)C)=C(C)C1=O	inactive	inactive
CNC(=O)C[C@@H](N)C(=O)N[C@@H](C(=O)N[C@@H]1C(=O)N2[C@@H]1SC(C)(C)[C@@H]2C(=O)O)c1ccc(O)cc1	inactive	inactive
CCCCCCCCCCCCCCCCCC[N+](C)(C)CCC[Si](OC)(OC)OC	inactive	inactive
CC(C)c1ncc([N+](=O)[O-])n1C	inactive	inactive
O=C(O)CCC/C=C\C[C@@H]1[C@@H](/C=C/[C@@H](O)COc2cccc(Cl)c2)[C@H](O)C[C@@H]1O	inactive	inactive
C=CC(=O)O	inactive	inactive
Nc1ncnc2c1ncn2CCOCP(=O)(O)O	inactive	inactive

Structure (SMILES)	Potency [1]	Potency [2]
CN(Cc1ccccc1)Cc1ccccc1	inactive	inactive
OCC(O)CO	inactive	inactive
CC(=O)c1ccc2c(c1)N(CCCN1CCN(CCO)CC1)c1ccccc1S2	inactive	inactive
CC(C)=CCC/C(C)=C/CC/C(C)=C/CC/C=C(\C)CC/C=C(\C)CCC=C(C)C	inactive	inactive
FC(F)(F)COCC(F)(F)F	inactive	inactive
O=C(O)c1ccc(NC(=O)[C@H](Cc2ccc(O)cc2)NC(=O)c2ccccc2)cc1	inactive	inactive
CCCOC(=O)c1ccccc1O	inactive	inactive
Cc1cc(=O)c(C(=O)N[C@@H](C(=O)N[C@@H]2C(=O)N3C(C(=O)O)=C(CSc4nnnn4C)CS[C@H]23)c2ccc(O)cc2)c[nH]1	inactive	inactive
CC1C(=O)CC2C3(C)CCC2(C(C)C(=O)O)C(=O)C13 (stereo not drawn)	inactive	inactive
CNC(=O)OCc1cccc(COC(=O)NC)n1	inactive	inactive
CS(=O)(=O)OCC(O)C(O)COS(C)(=O)=O (stereo not drawn)	inactive	inactive
OCl	inactive	inactive
CC(C)CCC[C@@H](C)[C@H]1CC[C@H]2[C@@H]3CC[C@@H]4C[C@H](O)CC[C@]4(C)[C@H]3CC[C@]12C	inactive	inactive
NC(=O)[C@@H]1CCCN1C(=O)[C@H](Cc1cnc[nH]1)NC(=O)[C@@H]1CCC(=O)N1	inactive	inactive
CC1=CC(=O)NS(=O)(=O)O1	inactive	inactive
Nc1nc(=O)n([C@@H]2CS[C@H](CO)O2)cc1F	inactive	inactive
CCOC(=O)C1=C(COCCN)NC(C)=C(C(=O)OC)C1c1ccccc1Cl (stereo not drawn)	inactive	inactive
O=C(O)CC/C=C\CC[C@@H]1[C@@H](N2CCCCC2)[C@@H](O)C[C@@H]1OCc1ccc(-c2ccccc2)cc1	inactive	inactive
CC(C)CCC[C@@H](C)[C@H]1CC[C@H]2[C@@H]3CC=C4C[C@@H](O)CC[C@]4(C)[C@H]3CC[C@]12C	inactive	inactive
CCCCC[C@H](O)/C=C/[C@H]1[C@H](O)CC(=O)[C@@H]1C/C=C\CCCC(=O)O	inactive	inactive
COc1ccc2c(=O)c(C)c(-c3ccccc3)oc2c1CN(C)C	inactive	inactive
